The list is not random: actives were taken first. Their share in the collection is about 12%.
HP1b chromo inh: HTS for Inhibitors of HP1-beta Chromodomain Interactions with Methylated Histone Tails; Chromobox protein homolog 1 (Homo sapiens), P83916; AlphaScreen HP1-beta / biotin-H3K9me3 peptide binding; Potency, µM (highest dose often 114 µM), inactives show at the highest dose activity change, negative = inhibition, usual class: inhibitors; hit rate 0.56% among 390,000; AID 540317, 2011; also: nearly all actives have a fitted effect of over 70% in size
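AlphaScreen: HP1-beta (50 nM) preformed 30 min with biotin-H3(1-18)K9me3 peptide (50 nM) in PBS pH 7.4, 0.01% Tween-20. Compound added for 30 min at RT, then streptavidin donor/nickel chelate acceptor beads (10 ug/mL) for 30 min.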
JMJD2A Tudor inh: qHTS Assay for Inhibitors of JMJD2A-Tudor Domain; Lysine-specific demethylase 4A (Homo sapiens), O75164; AlphaScreen JMJD2A-Tudor / H3K4me3 peptide binding; Potency, µM (top dose mostly 114 µM), for the others: at the top dose activity change, negative = inhibition, most hits filed as inhibitors; hit rate 4.4% among 390,000; AID 504339, 2011; also: % is scaled to controls: 0 for no effect and ±100 for the full control effect; nearly all actives have a fitted effect of over 50% in size
Target sequence (O75164 whole entry, looked up, the tested form may be a part): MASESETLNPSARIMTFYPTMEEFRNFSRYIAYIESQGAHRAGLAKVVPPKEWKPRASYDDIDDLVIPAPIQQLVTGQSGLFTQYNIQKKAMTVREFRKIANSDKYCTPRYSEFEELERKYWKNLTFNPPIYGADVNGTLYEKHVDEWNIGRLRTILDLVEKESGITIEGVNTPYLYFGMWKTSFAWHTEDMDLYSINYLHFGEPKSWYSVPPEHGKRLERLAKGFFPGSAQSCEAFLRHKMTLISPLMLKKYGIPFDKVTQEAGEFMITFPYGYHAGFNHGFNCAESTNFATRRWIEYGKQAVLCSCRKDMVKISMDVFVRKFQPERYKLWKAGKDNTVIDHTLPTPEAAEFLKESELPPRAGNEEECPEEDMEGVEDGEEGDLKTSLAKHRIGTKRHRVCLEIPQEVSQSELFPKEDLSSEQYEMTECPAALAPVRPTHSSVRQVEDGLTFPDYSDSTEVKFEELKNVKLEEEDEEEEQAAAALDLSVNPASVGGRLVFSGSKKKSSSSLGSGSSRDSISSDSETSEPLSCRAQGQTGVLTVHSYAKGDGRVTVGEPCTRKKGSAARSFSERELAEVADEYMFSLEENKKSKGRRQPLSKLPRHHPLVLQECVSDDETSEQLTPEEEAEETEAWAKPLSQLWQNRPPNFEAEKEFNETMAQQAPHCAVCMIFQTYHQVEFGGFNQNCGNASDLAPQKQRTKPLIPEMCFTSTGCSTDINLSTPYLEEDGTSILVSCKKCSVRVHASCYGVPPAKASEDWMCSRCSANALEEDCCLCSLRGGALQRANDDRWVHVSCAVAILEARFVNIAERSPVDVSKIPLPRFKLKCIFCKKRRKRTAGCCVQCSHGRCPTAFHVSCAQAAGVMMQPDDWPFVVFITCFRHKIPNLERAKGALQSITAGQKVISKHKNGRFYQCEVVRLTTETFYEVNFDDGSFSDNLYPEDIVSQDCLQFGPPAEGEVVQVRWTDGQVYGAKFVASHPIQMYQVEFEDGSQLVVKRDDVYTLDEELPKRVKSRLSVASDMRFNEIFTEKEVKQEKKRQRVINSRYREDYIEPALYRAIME
G9a inh: qHTS Assay for Inhibitors of Histone Lysine Methyltransferase G9a; Histone-lysine N-methyltransferase EHMT2 (Homo sapiens), Q96KQ7; G9a H3K9 monomethylation, AlphaScreen, 2 h; Potency, µM (doses to about 102 µM), without a hit: at the highest dose activity, negative = inhibition, usual class: inhibitors; hit rate 8.8% among 350,000; AID 504332, 2011; also: % is scaled to controls: 0 for no effect and ±100 for the full control effect; nearly all actives have a fitted effect of over 75% in size
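Chemiluminescent proximity detection of H3K9 monomethylation, read after 10 min bead incubation in the dark. Reaction: 20 nM G9a, 500 nM biotin-H3K9 peptide, 20 uM SAM cofactor, 2 h, room temperature, following 15 min enzyme-compound preincubation.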
Sfp PPTase inh: qHTS Assay for Inhibitors of Bacillus subtilis Sfp phosphopantetheinyl transferase (PPTase); Potency, µM, for inactives: largest response in the series, negative = inhibition, usual class: inhibitors; 4'-phosphopantetheinyl transferase ffp (Bacillus subtilis), Q9F4F7; AID 1490, 2009; hit rate 3.5% among 310,000; Biochemical Sfp PPTase activity, qHTS;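 also: the enzyme is Sfp with the accession as filed and its product quenches rhodamine fluorescence; 0% = enzyme reaction without inhibitor and -100% = no enzyme wells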
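Compounds were incubated with enzyme (final 15 nM) for 15 min at room temperature before substrate addition started the reaction. Fluorescence at 525 nm excitation, 598 nm emission was recorded immediately and after 30 minutes.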
BAZ2B inh: qHTS Assay for Inhibitors of BAZ2B; hit rate 4.4% among 360,000; AlphaScreen BAZ2B-H3K14Ac peptide displacement; Potency, µM (doses to about 114 µM), for inactives: at the highest dose activity change, negative = inhibition, usual class: inhibitors; also: % is scaled to controls: 0 for no effect and ±100 for the full control effect; nearly all actives have a fitted effect of over 60% in size
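Compounds, titrated to a top concentration of 110 uM, were incubated 30 min at room temperature with preformed BAZ2B/acetyl-K14 H3 peptide complex (50 nM each). Proximity signal was measured by AlphaScreen after 20 min with beads.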
L3MBTL1 block: qHTS Assay for the Inhibitors of L3MBTL1. AlphaScreen L3MBTL1–H3K9me1 peptide binding. Lethal(3)malignant brain tumor-like protein 1 (Homo sapiens), Q9Y468. Potency, µM (highest dose often 57.1 µM), without a hit: top-dose activity, negative = inhibition, most hits filed as inhibitors. hit rate 0.66% among 230,000. AID 485360, 2010; also: % is scaled to controls: 0 for no effect and ±100 for the full control effect; nearly all actives have a fitted effect of over 60% in size
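L3MBTL1 (50 nM) pre-complexed 30 min with biotinylated H3(1-15)K9me1 peptide (75 nM), then compounds added for 30 min at room temperature; AlphaScreen streptavidin donor/nickel chelate acceptor beads (10 ug/mL final) read after 30 min dark incubation.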
An asterisk follows results filed as active; ? = inconclusive; · = no result shown; [ ] = another dose, or the depositor's remark. Calls follow the shape of the dose curve; as a rule, active = well fitted curve in the direction sought with a large enough effect; inconclusive = small, poorly fitted or top-dose-only effect, or another doubt; inactive = no such curve, though single readings can be large; an effect the other way counts as inactive or inconclusive. Potency is read from the fitted curve at half-maximal effect.

SMILES	HP1b chromo inh	JMJD2A Tudor inh	G9a inh	Sfp PPTase inh	BAZ2B inh	L3MBTL1 block
CC(/C=N/NC(=O)c1n[nH]c2c1CCC2)=C\c1ccccc1	·	-15%[57.1 µM]	4%	7%	-9%	·
CCN(Cc1ccncc1)Cc1cn[nH]c1-c1ccc(OC)cc1F	16%	-5%	50µM*	6%	-15%	-13%
O=C(NNS(=O)(=O)c1ccccc1)c1sccc1-n1cccc1	34%	-10%	-11%	3%	?	-5%
Clc1ccccc1N1CCN(Cc2ccco2)CC1	29%	-22%	·	-1%	-4%	-3%
CC#CCN1c2ccccc2[C@]23C[C@@H](C(=O)OC)N(S(=O)(=O)c4c(C)noc4C)C2=NC(C(=O)OC)=C(C(=O)OC)[C@H]13	·	·	·	15%	·	·
Cc1cccn2c(CNCC3(c4ccccc4)CCCC3)c(C(=O)N3CCOCC3)nc12	-21%	-11%	·	3%	-1%	5%
Cc1ccc2c(c1)c(C)cc[n+]2Cc1ccccc1	13%	-8%	50µM*	18%	7%	11%
COc1ccc(/C(O)=C2/C(=O)C(=O)N(CCCC(=O)O)C2c2ccc(OC)cc2)cc1 (configuration not stated)	6%	45µM*	-19%	18%	?	0%
CCN=C1S/C(=C/c2ccc(-c3ccc(F)cc3)o2)C(=O)N1CC	36%	28%	35µM*	56µM*	-32%	·
COc1cccc(-n2cc(-c3ccc(F)cc3)[nH]c2=S)c1	14%	45µM*	?	?	50µM*	·
Cc1cc(C)c(NC(=O)/C=C\C(=O)O)c([N+](=O)[O-])c1	9%	?	3.5µM*	?	2%	·
CN(CCOC(=O)c1ccccc1)Cc1ccccc1	43%	1%	7%[59 µM]	22%	2%	10%
COc1ccccc1N1CCN(/N=C/c2cccc(Cl)c2)CC1	-27%	50µM*	18µM*	0%	?	-13%
CCN(C(=O)COC(=O)c1ccccc1NCc1ccco1)c1c(N)n(Cc2ccccc2)c(=O)[nH]c1=O	17%	-11%	·	·	·	·
CCC(=O)N1c2ccc(S(=O)(=O)CCC(=O)N3CCN(c4ccc(F)cc4)CC3)cc2CC1C (configuration not stated)	23%	-20%	?	·	·	·
Clc1cc(Br)ccc1OCCOCCN1CCCC1	?	32µM*	40µM*	-9%	?	-1%
CC(C)N1CCc2c(sc(NC(=O)c3cc(-c4cccs4)nc4ccccc34)c2C(N)=O)C1	-6%	?	11µM*	?	40µM*	-11%
COc1ccc(S(=O)(=O)Nc2ccc3c(c2)n(C)c(=O)n3C)cc1OC	7%	-4%	26%	22%	?	·
CC1(c2ccc3ccccc3c2)NC(=O)N(CC(=O)N2CCN(Cc3ccc(C#N)cc3)CC2)C1=O (configuration not stated)	12%	-16%	?	·	2%	-15%
Cc1ccccc1-c1nc(SCc2cccnc2)c2c(=O)n(C)c(=O)n(C)c2n1	6%	-11%	56µM*	10%	-14%	1%
COC(=O)c1ccc(C(NC(=O)OCc2ccccc2)/C(=C/[C@@H](C)C(=O)NCc2ccccc2)c2cccnc2)cc1 (some centres not stated)	·	·	·	15%	·	·
COC(=O)[C@@]1(Cc2ccc(OC)cc2)[C@H]2c3cc(C(=O)N(C)C)n(CCc4ccccn4)c3C[C@H]2CN1C(=O)c1ccccc1	·	·	·	4%	·	·
COc1ccc(-c2cn(-c3ccccc3)nc2C(=O)O)cc1OC	38%	-3%	14%	7%	-32%	·
CC(C)NC(=O)N1CCC2(CC1)CCN(C(=O)c1csnn1)CC2	·	·	-1%[12.7 µM]	14%	·	·
CCOC(=O)c1cnc2c(-c3ccc(F)cc3)cnn2c1C(F)(F)F	26%	35µM*	40%[12.7 µM]	3%	-33%	-6%
SMILES	HP1b chromo inh	JMJD2A Tudor inh	G9a inh	Sfp PPTase inh	BAZ2B inh	L3MBTL1 block
COc1ccccc1N1CCN(S(=O)(=O)/C=C/c2ccccc2)CC1	30%	3%	14%[12.7 µM]	-7%	19%	·
CCOC(=O)C1=C(N)n2c(s/c(=C/c3ccccc3)c2=O)=C(C(=O)OCC)C1c1ccccc1 (configuration not stated)	·	·	12%	8%	-24%[57.1 µM]	-4%
O=C(N/N=C/c1ccc(-c2ccc(Cl)c(C(=O)O)c2)o1)c1cc2c(ccc3ccccc32)o1	?	-8%[11.4 µM]	·	?	28µM*	·
CC1(C)C(N(O)C(=O)Nc2ccc(Cl)cc2)N(c2ccc(Cl)cc2)C(=O)N1CC(=O)NN (configuration not stated)	26%	-29%	15%[12.7 µM]	100µM*	-2%	·
CCOC(=O)c1ccc(N2C(=O)c3[nH]nc(-c4ccc(OCC)cc4)c3C2c2cccs2)cc1 (configuration not stated)	31%	-14%	-8%[59 µM]	·	·	·
O=C(Nc1ccccc1C(F)(F)F)c1cnccn1	34%	-2%	-118%	1%	-10%	·
O=C(Nc1ccc(Cl)cc1)C1C2C=CC3(O2)C1C(=O)N(CCCN1CCCCC1)C3C(=O)NC1CCCCC1 (configuration not stated)	11%	-5%	50µM*	5%	1%	·
O=C(NCC(c1ccco1)N1CCCC1)c1ccc(S(=O)(=O)Nc2ccccc2F)cc1 (configuration not stated)	24%	-8%	?	·	-26%	2%
O=C(Nc1ccc2nc(-c3ccco3)[nH]c2c1)c1ccco1	37%	-26%	71µM*	45µM*	?	·
Cn1c(=S)[nH]c2cc(C(=O)N3CCN(C(=O)c4ccccc4)CC3)ccc2c1=O	47%	79µM*	·	·	·	·
COc1ccc(Cn2c(C3CC3)nc3ccc(NC(C)=O)cc3c2=O)cc1	47%	-12%	14%[59 µM]	-8%	-13%	-4%
Fc1ccc(Nc2nc(SCc3cccc(F)c3)nc3ccccc23)cc1	69%	24%	33%[59 µM]	·	29%	·
O=C1OCC(CO)(CO)N=C1NNc1ccccc1[N+](=O)[O-]	-10%	-6%	?	?	-37%	-17%
COc1ccc(NS(=O)(=O)c2ccc3c(c2)[C@H]2C=CC[C@H]2[C@@H](c2ccc(C(=O)O)cc2)N3)cc1	35µM*	45µM*	25µM*	-28%	40µM*	·
COc1ccc(OC)c(-n2c(-c3cccc(C)c3)n[nH]c2=S)c1	-24%	?	1.1µM*	79µM*	?	-4%
COc1ccccc1CNC(=O)CN(c1ccc(C)cc1)S(=O)(=O)c1c(C)noc1C	36%	-3%	20%	1%	-12%[57.1 µM]	·

Bioassay records as filed in PubChem.
